An excerpt weighted towards active compounds, which were near 10% of everything screened.
Lamin A splicing: LMNA splicing modulation. HeLa LMNA splicing GFP/RFP minigene ratio, 48 h. Potency, µM (titrated, usually from 46.1 µM), for the others: top-dose ratio change, negative = inhibition, hits mostly inhibitors. 200,000 tested, 0.01% active. AID 1487; active = well fitted inhibition curve with a large enough effect in the signal ratio, with a control signal flat, not every such curve was filed as active; inconclusive = small, poorly fitted or top-dose-only effect, or effect the other way, or a change in a side signal; the % refers to the signal ratio; also: potency is read from the fitted curve at half-maximal effect
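S3 HeLa stable clones carrying a lamin A-EGFP splicing minigene plus DsRed2 were seeded at 600 cells/well in Opti-MEM with 2% FBS, pin-dosed and incubated 48 h at 37°C. Acumen cytometry (488 nm) gave the GFP/RFP total-intensity ratio.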
ALOX12 inhib: inhibitors of human 12-lipoxygenase (ALOX12); P18054; purified 12-hLO, xylenol orange hydroperoxide absorbance; Potency, µM (top dose mostly 57.1 µM), for inactives: top-dose activity change, negative = inhibition, usual class: inhibitors; 150,000 tested, 0.12% active; AID 1452; active = well fitted inhibition curve with a large enough effect; inconclusive = small, poorly fitted or top-dose-only effect; also: potency is read from the fitted curve at half-maximal effect; nearly all actives have a fitted effect of over 55% in size
Target sequence (P18054 whole entry, looked up): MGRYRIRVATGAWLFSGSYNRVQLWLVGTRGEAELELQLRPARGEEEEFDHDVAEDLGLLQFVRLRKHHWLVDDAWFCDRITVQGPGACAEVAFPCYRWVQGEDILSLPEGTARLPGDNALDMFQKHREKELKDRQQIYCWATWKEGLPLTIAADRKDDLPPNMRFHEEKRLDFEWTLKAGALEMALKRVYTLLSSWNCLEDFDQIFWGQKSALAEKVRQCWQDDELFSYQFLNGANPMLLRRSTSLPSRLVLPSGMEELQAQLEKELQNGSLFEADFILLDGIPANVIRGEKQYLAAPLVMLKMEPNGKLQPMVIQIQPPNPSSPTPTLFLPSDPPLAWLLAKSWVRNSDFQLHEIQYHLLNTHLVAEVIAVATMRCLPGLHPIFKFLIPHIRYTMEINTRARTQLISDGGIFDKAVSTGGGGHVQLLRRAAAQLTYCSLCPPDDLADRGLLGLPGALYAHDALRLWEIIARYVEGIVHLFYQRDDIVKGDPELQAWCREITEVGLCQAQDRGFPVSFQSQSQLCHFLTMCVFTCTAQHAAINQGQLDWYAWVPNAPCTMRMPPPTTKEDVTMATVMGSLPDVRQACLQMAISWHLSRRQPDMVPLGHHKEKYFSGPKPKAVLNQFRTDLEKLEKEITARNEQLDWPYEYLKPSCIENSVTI
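Purified human 12hLO (150 nM), preincubated 15 min with compound, then 40 uM arachidonic acid for 30 min, room temperature, Hepes pH 7.0 with 0.01% Triton X-100. Hydroperoxide detected by ferrous iron/xylenol orange; 573/405 nm absorbance ratio gives reaction progress.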
PNC inhibitor: blocks assembly of the perinucleolar compartment | activity change (PNC), negative = inhibition, % at 10 µM | PC3M PTB-GFP, PNC prevalence imaging, 16 h; stronger effect = lower value | 140,000 tested, 3.1% active;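 active = readout at or below -70, meaning at least 70% loss of cells showing the perinucleolar compartment, a nuclear body marking cancer cells; inconclusive = readout between -30 and a set limit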;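 also: plate controls were DMSO wells for no effect and camptothecin positive control wells for full effect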
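Compounds are pinned in duplicate onto adhered PC3M cells stably expressing GFP-tagged PTB and incubated 16 h at 37 C. Cells are then fixed, nuclei stained with Hoechst, and PNC-positive cells counted.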
ALDH1A1 block: inhibitors of human aldehyde dehydrogenase 1A1; Purified ALDH1A1, NADH fluorescence, propionaldehyde substrate; Potency, µM (top dose mostly 75.3 µM), for inactives: at the highest dose activity, negative = inhibition, usual class: inhibitors; 220,000 tested, 7.3% active;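 also: potency is read from the fitted curve at half-maximal effect; plate controls were no enzyme wells and a reference inhibitor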
HPGD block: HPGD (human) dehydrogenase inhibition; purified HPGD, NADH fluorescence kinetic, PGE2 substrate; P15428; Potency, µM, for inactives: at the highest dose activity change, negative = inhibition, most hits filed as inhibitors; 150,000 tested, 4.3% active; also: potency is read from the fitted curve at half-maximal effect
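20 nM HPGD preincubated 15 min at room temperature with compound in 50 mM Tris-HCl pH 8, 0.01% Tween 20. Started with 1 mM NAD+ and 30 uM prostaglandin E2; NADH fluorescence (360/450 nm) read 5 times over 30-s intervals, last minus first.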
The depositor's hits bear a star; ? = inconclusive; nt = no result shown; [ ] = remark or other dose. Unless noted, calls follow the shape of the dose curve; as a rule, active = well fitted inhibition curve with a large enough effect (not every such curve was filed as active); inconclusive = small, poorly fitted or top-dose-only effect, or another doubt; inactive = no such curve, though single readings can be large or run the other way. Unless noted, % is scaled to controls: 0 for no effect and ±100 for the full control effect.

SMILES	Lamin A splicing	ALOX12 inhib	PNC inhibitor	ALDH1A1 block	HPGD block
O=C(C1CCCN(S(=O)(=O)c2cccc3nonc23)C1)N1CCN(c2ccccc2Cl)CC1 (centres undefined)	?	4%	-21	?	14µM*
O=C(Cc1cccs1)N1CCN(c2ccc(F)cc2)CC1	-10%	-2%	38	1%	-9%
CCc1cc2c(Sc3nc4ccccc4s3)ncnc2s1	?	-8%	27	20µM*	25µM*
COC(CNC(=O)c1ccc(N2CCC3(CC2)OCCO3)c([N+](=O)[O-])c1)OC	-18%	-2%	30	28µM*	-16%
O=C(Nc1nnc(-c2ccccc2F)s1)C1CCCO1 (centres undefined)	-9%	-3%	52	20µM*	-20%
O=C(O)CC12CSc3[nH]c(=O)sc3C1c1ccccc1OC2=O (centres undefined)	14%	1%	-84*	?	?
O=c1[nH]c(=O)n(C2CC(O)C(CO)O2)cc1C(F)(F)F (centres undefined)	nt	-3%	nt	4%	-3%
COc1ccc(C(=O)NC(=S)Nc2ccc(N3CCOCC3)c(Cl)c2)cc1[N+](=O)[O-]	?	?	-100*	6%	8.9µM*
Nc1c(C(=O)O)sc2nc(-c3ccccc3)cc(-c3ccccc3)c12	nt	nt	nt	20µM*	nt
CCOC(=O)CCN1C(=O)[C@H]2[C@H]3[C@H](O)[C@H](O)C/C(=N/NC(=O)OCC)[C@@H]3CC[C@@H]2C1=O	nt	nt	nt	2%[13.5 µM]	nt
COc1cc(-c2c(C#N)c(N)nc3c2CCCC3)cc(OC)c1OC	-25%	1%	-100*	-2%	-19%
CC1C/C(=N/Nc2nc3ccccc3[nH]2)CC(C)(C)C1 (centres undefined)	?	-21%	?	?	-9%
COc1cc(C2Nn3c(nnc3-c3ccccc3OC)S2)ccc1O (centres undefined)	-11%	0%	-15	24µM*	?
CCOc1ccc(NC(=O)c2oc(=O)c3ccccc3c2-c2ccc(C)cc2)cc1	-15%[46 µM]	nt	nt	nt	nt
CCc1cc(C(=O)c2ccc(OC)cc2)c(NC(=O)CCC(=O)O)s1	nt	nt	nt	6%	nt
NNC(=O)c1[nH]c2ccc(Br)cc2c1-c1ccccc1	nt	nt	nt	0.16µM*	nt
Cc1cc2ccccn2c1C(=O)c1ccc(S(=O)(=O)N(C)C)cc1	nt	nt	nt	-5%	nt
O=C(CSc1nnnn1-c1ccc2c(c1)OCCO2)OC1CCCCC1	-4%	-5%	-9	5µM*	-25%
O=C1C(C2=C(O)c3ccccc3C2=O)=Nc2ccccc21	?	-18%	31	1.3µM*	-18%
N#CNC(=Nc1cccc(F)c1)SCc1ccccc1	-12%	3%	-103*	-1%	-1%
CCOc1cc(Cl)c(NC(=O)CC)cc1OCC	-5%	-4%	-114*	9%	-1%
O=C(CCc1c[nH]c2ccccc12)NCC1CCCO1 (centres undefined)	3%	-2%	?	9%	14µM*
Cc1ccc(S(=O)(=O)NCC2CCC(C(=O)NCc3cccnc3)CC2)cc1 (centres undefined)	?	nt	nt	6.3µM*	nt
CCOC(=O)CC1C(=O)NCCN1S(=O)(=O)c1ccc(Cl)cc1 (centres undefined)	-11%	-4%	44	?	-15%
COc1ccc2cc(C(=O)Nc3ccc(F)cc3)sc(=O)c2c1OC	10%	4%	4	7%	-15%
SMILES	Lamin A splicing	ALOX12 inhib	PNC inhibitor	ALDH1A1 block	HPGD block
CC(=O)Nc1ccc(S(=O)(=O)N(C)Cc2ccccc2)cc1	nt	nt	nt	-7%	nt
CC(C)c1ccc(S(=O)(=O)/N=C2/C=CC(=O)c3ccccc32)cc1	26%[46 µM]	nt	nt	25µM*	nt
COc1cccc(NC(=O)CSc2nccn2C2CCCC2)c1	-14%[46 µM]	nt	nt	nt	nt
Cc1ccc(NC(=S)NNC(=O)Nc2ccccc2)cc1	nt	nt	nt	2.2µM*	nt
COc1ccc(C(=O)NCc2ccc3c(c2)CCN3C(C)=O)c(OC)c1	9%[46 µM]	nt	nt	nt	nt
C#CCNC(=O)C1=C[C@@H](c2cn(C(C)=O)c3ccccc23)C[C@@H](OCc2ccc(CO)cc2)O1	nt	nt	nt	-6%	nt
Nc1nnc(SCCCC(=O)c2ccc(Br)cc2)s1	?	2%	-30	14%	3.5µM*

High-throughput results (PubChem)
